Screening results deposited in PubChem BioAssay by several laboratories.
CYP2C9 act – activators of human CYP2C9; 1.4% of 96,000 active; recombinant CYP2C9, luciferin-H conversion, luminescence; active compounds read high; factor 1 = untreated enzyme, 0 = blocked; AID 1024; activation factor at 5 µM;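 active means activation factor of 2 or more for CYP2C9 at a 5 µM dose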
CYP2C19 activ – cytochrome P450 2C19 (human) activation | P33261 | recombinant CYP2C19, luciferin-H EGE luminescence; active compounds read high; 0 = fully inhibited enzyme, 1 = untreated enzyme | activation factor at 5 µM | 96,000 tested, under 10 active | AID 1025;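 active means activation factor of at least 2 at 5 µM in the primary screen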
Cav32 inh – inhibitors of human Cav3.2 T-type calcium channel; O95180; Cav3.2-expressing cells, Fluo-4 calcium fluorescence FDSS; active compounds read low; B-score at 10 µM; 4% of 100,000 active; AID 449739;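 active means single-dose well whose peak fluorescence ratio is a statistical outlier from its plate by either plate-standardised score or position-corrected B-score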
CYP2C9 inh – human CYP2C9 inhibition; P11712; CYP2C9 Supersomes, luciferin-H conversion, luminescence; inhibition, % at 5 µM; 20% of 96,000 active; AID 777;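 active means blocking of liver enzyme CYP2C9 beyond about 50% at 5 µM, limit read from the data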
CYP2C19 inhib – inhibitors of human CYP2C19; P33261; CYP2C19 Supersomes, luciferin-H EGE luminescence, 30 min; inhibition, % at 5 µM; 21% of 96,000 active; AID 778;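 active means CYP2C19 inhibition above a set limit at 5 µM in the primary screen, cut at about 50% in these data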
PTK2B oligo ant – Pyk2 (human) oligomerization antagonism; Q293 cells, Pyk2 FERM NanoBiT luminescence; active compounds read low; 0.83% of 99,000 active; z-score (the deposit names both 25 µM and 10 µM);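 active means Z-score of -3 or lower, scaled per plate to the spread of control and sample wells; inactive means z-score above -3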;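 further: negative z-score means lost luminescence so less FERM oligomerization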
Target sequence (Q14289 whole entry, looked up): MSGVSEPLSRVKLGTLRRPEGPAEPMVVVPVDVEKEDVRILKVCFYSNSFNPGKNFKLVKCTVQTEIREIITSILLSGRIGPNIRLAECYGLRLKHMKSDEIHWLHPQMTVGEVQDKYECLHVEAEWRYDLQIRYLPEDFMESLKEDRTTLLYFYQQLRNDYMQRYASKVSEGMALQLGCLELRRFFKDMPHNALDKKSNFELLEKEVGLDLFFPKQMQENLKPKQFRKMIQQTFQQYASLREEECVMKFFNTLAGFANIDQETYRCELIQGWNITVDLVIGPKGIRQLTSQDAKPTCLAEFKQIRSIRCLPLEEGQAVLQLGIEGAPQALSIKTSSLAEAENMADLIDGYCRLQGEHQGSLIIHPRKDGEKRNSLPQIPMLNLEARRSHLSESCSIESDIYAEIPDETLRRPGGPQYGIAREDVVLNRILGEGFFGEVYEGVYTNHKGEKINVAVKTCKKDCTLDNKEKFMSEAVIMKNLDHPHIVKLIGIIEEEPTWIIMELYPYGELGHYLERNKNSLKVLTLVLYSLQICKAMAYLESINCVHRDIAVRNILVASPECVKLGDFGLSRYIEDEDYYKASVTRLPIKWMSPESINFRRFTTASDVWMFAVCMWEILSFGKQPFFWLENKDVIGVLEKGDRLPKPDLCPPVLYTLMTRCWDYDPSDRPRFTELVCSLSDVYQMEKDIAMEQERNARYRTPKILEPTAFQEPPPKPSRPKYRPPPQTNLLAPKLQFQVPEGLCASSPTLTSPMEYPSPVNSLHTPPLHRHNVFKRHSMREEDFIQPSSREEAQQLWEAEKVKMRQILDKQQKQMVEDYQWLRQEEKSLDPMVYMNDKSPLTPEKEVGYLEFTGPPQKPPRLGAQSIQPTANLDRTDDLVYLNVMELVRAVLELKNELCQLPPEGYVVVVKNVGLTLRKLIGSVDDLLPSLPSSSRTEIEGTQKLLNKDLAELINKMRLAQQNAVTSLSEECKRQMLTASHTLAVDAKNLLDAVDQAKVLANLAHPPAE
Hits are given with their value; - = inactive; . = no result shown. Only some compounds are listed: those with a hit (about 27% of all), similar ones and a draw of the others.

SMILES	CYP2C9 act	CYP2C19 activ	Cav32 inh	CYP2C9 inh	CYP2C19 inhib	PTK2B oligo ant
COc1ccccc1N(CC(=O)Nc1cccnc1)S(C)(=O)=O	-	-	-	-	67.9	-
Cc1cc2cc(CNC(=O)c3ccc(Br)o3)ccc2[nH]1	.	.	-6	.	.	.
Cc1ccc(C)c(NS(=O)(=O)c2ccc(NC(=O)c3ccco3)cc2)c1	.	.	-	.	.	-
C=CCn1c(SCCOc2ccc(OC)cc2)nnc1C(CO)NC(=O)c1ccc(OC)cc1 (stereo unspecified)	-	-	-	88.3	-	-
CCOC(=O)c1c(-c2cccs2)csc1NC(=O)CN1CCOCC1	-	-	-	73.2	-	-
CCn1c(SCC(=O)Nc2cccc(C)c2)nc2c(c1=O)SC(C)C2 (stereo unspecified)	-	-	-	75	-	.
CCCCOCCCNC(=O)CCCOc1ccccc1	-	-	-	-	-	-
CCOC(=O)C1=NNC2C(=O)N(C3CCCCC3)C(=O)C12 (stereo unspecified)	-	-	-	-	-	-
O=S(=O)(NCCc1ccccc1)c1ccc(Cl)nc1	.	.	.	.	.	-
CC1CCCN(CCC(=O)Nc2ccc3c(c2)CCC3)C1 (stereo unspecified)	.	.	-	.	.	-
Cc1cccc(Nc2nc(N)nc(CN3CCN(c4ccccc4)CC3)n2)c1	-	-	-3.67	66.7	52.7	-
COc1ccc(C2CC(c3cc(OC)ccc3OC)n3nnnc3N2)cc1 (stereo unspecified)	-	-	-	78	98	-
CCCn1c(=O)c(C(=O)NCc2ccncc2)c(O)c2ccccc21	-	-	-	80	68	-
CC(=O)Nc1ccc(C(=O)OCC(=O)N(Cc2ccccc2)C(C)(C)C)cc1	-	-	-	71.1	78.8	-
COc1ccc(CNC(=O)Cn2nc(C(F)(F)F)c3c2CCC3)cc1	3	-	-	-	-	-
Cc1ccccc1-n1c(SC/C(O)=C(\C#N)c2nc3ccccc3[nH]2)nnc1-c1ccncc1	-	-	-	95	86	-
CS(=O)(=O)N1CCCC(C(=O)NCc2cccs2)C1 (stereo unspecified)	-	-	-	-	-	-
Cc1ccc(C(=O)Nc2cc(C)c(OCC(=O)N3CCOCC3)c(C)c2)cc1	-	-	-	78	-	-
C=CCn1c(COc2cccc3ccc(C)nc23)nnc1SCC(N)=O	-	-	-	-	-	-
CC(C)(C)c1ccc(S(=O)(=O)NCCOCC(F)(F)C(F)F)cc1	2.4	-	-3.8	-	97	-
Cc1ccc(-c2noc(CNCCCN(C)C)n2)cc1	-	-	-	-	-	-
Cc1nc2[nH]c(=O)c3c(n2n1)NC1=C(C(=O)CC(C)(C)C1)C3c1ccc(F)cc1 (stereo unspecified)	-	-	-	-	-	-
CC(C)(C)c1ccc(S(=O)(=O)NCCc2ccncc2)cc1	-	-	-	92	100	-
CC(C)CCNC(=O)c1nnc(Cc2ccc(Cl)cc2)o1	-	-	-	-	-	.
COc1cc(OC)cc(-c2cc3nc(C)c(CCC(=O)O)c(C)n3n2)c1	-	-	-	-	-	.
SMILES	CYP2C9 act	CYP2C19 activ	Cav32 inh	CYP2C9 inh	CYP2C19 inhib	PTK2B oligo ant
Cc1ccc(-c2nnn(CC(=O)N(c3ccccc3)C(C(=O)NCC3CCCO3)c3ccc(Cl)cc3)n2)cc1 (stereo unspecified)	-	-	-4.6	88	62	-
Cc1nc(SCc2ccc(Br)cc2)[nH]c(=O)c1C	-	-	-	-	-	-
Clc1ccc(-n2nnc(-c3ncc[nH]3)n2)cc1Cl	.	.	-	.	.	.
S=C(Nc1ccc2c(c1)OCO2)NC1CCN(Cc2ccccc2)CC1	-	-	-	-	-	-
Cc1ccc2c(CSc3nnc4ccccn34)cc(=O)oc2c1C	.	.	.	.	.	-
CC1(C)Cc2c(ccc3ccccc23)C(=O)N1	-	-	-	-	-	-
COc1ccc(Br)cc1CNCCSc1nnnn1C	-	-	-	54.6	100.2	-
Cc1cc(C)cc(N(CC(=O)NCc2ccco2)S(=O)(=O)c2c(C)noc2C)c1	-	-	-	67.3	81.9	.
COc1ccc(-c2nnn(CC(=O)N(Cc3ccccc3Cl)C(C(=O)NCC3CCCO3)c3ccco3)n2)cc1 (stereo unspecified)	-	-	-	-	-	-
Cn1c(=O)c(C(=O)CSc2nncs2)c(N)n(Cc2ccccc2)c1=O	-	-	-	62	91	-
C#Cc1ccc([C@H]2C=C(C(=O)NCc3ccccc3)O[C@@H](OCc3ccc(CO)cc3)C2)cc1	.	.	-	.	.	.
O=C(NCCCn1ccnc1)c1cccc(S(=O)(=O)Nc2ccccc2F)c1	-	-	-	100	61	-
c1ccn2c(Cc3nnc4ccccn34)nnc2c1	-	-	-	-	-	-
CCC(CC)C(=O)c1c[nH]c(C(=O)NCC2CCCO2)c1 (stereo unspecified)	-	-	-	-	-	-
Cc1cc(NCCO)c2cc(O)ccc2n1	-	-	-	-	-	-
Cc1ccccc1-n1nc2c(c1NC(=O)c1ccc(Br)o1)CSC2	-	-	-4.7	57	-	-
Cc1ccc(N(CC(O)CON=C2c3ccccc3-c3ccccc32)S(C)(=O)=O)cc1 (stereo unspecified)	-	-	-	53	-	-
COC(=O)c1cn(N(C)c2ncc(C(F)(F)F)cc2Cl)c(=O)c2ccccc12	-	-	-	100.3	97.6	-
NC(=O)c1c(NC(NC(=O)c2ccco2)C(=O)c2ccc(Cl)cc2)sc2c1CCCC2 (stereo unspecified)	-	-	-	-	-	-
N#Cc1ccc(NC(=O)N2CCC(c3nc4c(nnn4Cc4cccc(Cl)c4)c(=O)[nH]3)CC2)cc1	-	-	-	-	-	-
O=S(=O)(NCCCCCNS(=O)(=O)c1ccc(F)cc1)c1ccc(F)cc1	-	-	-5.8	73	54	-
COc1ccc(C(=O)Nc2nc(C)c(C)s2)cc1OC	-	-	-	-	-	-
COc1ccc(NC(=O)CN(c2ccc(C)cc2)S(C)(=O)=O)c(OC)c1	-	-	-	98	78	-
O=C(NCCCn1ccnc1)Nc1cccc2ccccc12	.	.	-	.	.	-
O=C(O)c1ccc(-n2nnnc2SCc2ccccc2)cc1	-	-	-	-	-	-
SMILES	CYP2C9 act	CYP2C19 activ	Cav32 inh	CYP2C9 inh	CYP2C19 inhib	PTK2B oligo ant
O=C1CC(N(Cc2ccco2)C(=O)Nc2ccc(F)cc2)C(=O)N1c1ccc(F)cc1 (stereo unspecified)	-	-	-	52.1	79.7	-
Cc1cccc(OCC(=O)O/N=C(\N)Cc2ccc(Cl)cc2)c1	-	-	-	-	-	-
O=C1C(=O)N(Cc2cccnc2)C(c2ccccn2)/C1=C(/O)c1ccc(F)cc1 (stereo unspecified)	-	-	-	71.0	-	-
COc1cc2[nH]c(=O)n(CCC(=O)N3CCN(c4cc(Cl)ccc4C)CC3)c(=O)c2cc1OC	.	.	.	.	.	-
Cc1ccc(N(CC(O)Cn2c3ccccc3c3ccccc32)S(C)(=O)=O)c(C)c1 (stereo unspecified)	-	-	-	-	-	-
Cc1ccc(-n2cc3c(-c4cccc(Br)c4)nnc(C)c3n2)cc1	-	-	-	92	77	-
Cc1cc2c(c(=O)n1C)C(Cc1ccccc1)C(C#N)=C(N)O2 (stereo unspecified)	-	-	-	-	83.0	-
COc1ccc2nc(NC(=O)C3CCCN3S(=O)(=O)c3ccc(C)cc3)sc2c1 (stereo unspecified)	-	-	-3.69	-	67.9	-
